This is part of a sample that, as a whole, favours compounds with a hit. Of some 79,000 tested, about 15% had one in any assay. Rule as the data show it: active = growth inhibition above about 70%; inactive = the rest.
Experiments:
[1] = NCI Yeast Anticancer Drug Screen. Data for the rad50 strain (AID 155);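 also: 0% = growth of vehicle-only cultures of the same strain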; details: S. cerevisiae rad50 strain growth inhibition; at 50.0 µM; stronger effect = higher value
How it was run: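 Vehicle-treated cultures provide the reference for the growth inhibition reported for compound-exposed, repair-deficient yeast.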

[2] = NCI Yeast Anticancer Drug Screen. Data for the mec2-1 strain (AID 157); details: S. cerevisiae mec2-1 strain, at 50.0 µM, stronger effect = higher value
How it was run: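 Strain: mec2-1 (DNA repair/cell cycle alteration). Compound exposure, then growth measured; inhibition expressed relative to vehicle.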

[3] = NCI Yeast Anticancer Drug Screen. Data for the sgs1 mgt1 strain (AID 161);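 also: 0% = growth of cultures given vehicle only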; details: S. cerevisiae sgs1 mgt1 strain, at 50.0 µM, stronger effect = higher value
How it was run: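 Mutant yeast exposed to compound; growth scored against vehicle-only wells.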

[4] = NCI Yeast Anticancer Drug Screen. Data for the cln2 rad14 strain (AID 165);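 also: 0% = growth equal to vehicle treated cultures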; details: S. cerevisiae cln2 rad14 strain, at 50.0 µM, stronger effect = higher value
How it was run: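 Compounds are applied to the cln2 rad14 yeast strain, and growth is then compared with that of vehicle-treated cultures to give inhibition.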

[5] = NCI Yeast Anticancer Drug Screen. Data for the bub3 strain (AID 167); details: S. cerevisiae bub3 mutant strain, at 50.0 µM, stronger effect = higher value
How it was run: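 Mutant yeast screening strain plus compound; vehicle-treated cultures serve as the 0% inhibition reference.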

[6] = NCI Yeast Anticancer Drug Screen. Data for the mlh1 rad18 strain (AID 175); details: S. cerevisiae mlh1 rad18 strain growth inhibition; at 50.0 µM; stronger effect = higher value
How it was run: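 Read-out is yeast growth inhibition, calculated against vehicle-only controls. The compound was applied to a strain engineered with DNA damage repair alterations.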

Measured: growth inhibition

CC(=O)Nc1c([N+](=O)[O-])cc(C2CCCCC2)cc1[N+](=O)[O-]
inactive: [1] -8.05% | [2] -7.25% | [3] 4.25% | [4] -34.5% | [5] 23.2% | [6] -9.85%

CC(O)C(C)NC(C)C(C)O (stereo not drawn)
inactive: [1] 0.4% | [2] -0.35% | [3] -30.8% | [4] 15.3% | [5] 12.1% | [6] -2.85%

O=S(=O)(c1ccccc1)N1C[C@@H]2[C@H](C1)[C@H]1C=C[C@@H]2C1
inactive: [1] 1.95% | [2] -12.3% | [3] 13% | [4] -4.8% | [5] 42.6% | [6] -11%

C=C(CN(CC)CC)C1(c2ccccc2)CC2(CCCC2)C(=O)O1 (stereo not drawn)
inactive: [1] 20.9% | [2] 23.9% | [3] 1.15% | [4] 3.6% | [5] 10.2% | [6] 5.65%

CO[C@H]1C[C@H]2CC[C@@]1(C)C2(C)C
inactive: [1] 8.85% | [2] 12.6% | [3] 3.7% | [4] -18.9% | [5] 0.4% | [6] -5.55%

O=C(CCCCC(=O)N1CCOCC1)N1CCOCC1
inactive: [1] -9.3% | [2] -21.9% | [3] -2.45% | [4] -19.6% | [5] 2.1% | [6] -9.4%

CN(C)c1nc(N(C)C)nc(N(C)C=O)n1
inactive: [1] -4.9% | [2] -21.9% | [3] -30.7% | [4] -2.85% | [5] -27.6% | [6] -5.55%

Cc1[nH]n(-c2ccccc2)c(=O)c1N=Nc1cccc(C(F)(F)F)c1
inactive: [1] 8.7% | [2] 14.7% | [3] 17.8% | [4] -4.75% | [5] 6.95% | [6] 15.7%

Cc1cc(C)c(/C=N/NC(=O)NN)c(C)c1
inactive: [1] -16.7% | [2] -7.15% | [3] -12.2% | [4] -2.1% | [5] 2.8% | [6] -4.6%

COc1cc2cnc(-c3ccncc3)c(N)c2cc1OC
inactive: [1] -0.75% | [2] 8.4% | [3] -11.6% | [4] 24.6% | [5] 7.8% | [6] 7.65%

CCOC(=O)C1CC(C)c2[nH]c3ccccc3c21 (stereo not drawn)
inactive: [1] 2.2% | [2] 6.9% | [3] -5.15% | [4] -25% | [5] -12% | [6] -13%

c1csc(NC(Nc2nccs2)C23CC4CC(CC(C4)C2)C3)n1
inactive: [1] 28.1% | [2] 12.7% | [3] -1.4% | [4] 20.6% | [5] 1.1% | [6] 7.45%

CCN(CC)c1ccc2c(C)c(Cc3ccccc3)c(=O)oc2c1
inactive: [1] 1.8% | [2] -22.8% | [3] 24.6% | [4] 7.7% | [5] 31.9% | [6] 0.7%

CNC(=O)C(c1ccccc1)C(F)(F)F (stereo not drawn)
inactive: [1] 8.1% | [2] 3.9% | [3] -6.7% | [4] -12.4% | [5] 10.3% | [6] 4.3%

O=NN(CCCl)C(=O)NCc1ccc[n+]([O-])c1
inactive: [1] 19.7% | [2] 8.6% | [3] -2% | [4] 4.25% | [5] 2.2% | [6] 8.2%

O=C(O)c1ccc(C(=O)Nc2cccc3ccccc23)c(C(=O)O)c1
inactive: [1] -6.9% | [2] 8.4% | [3] -11.9% | [4] 6.35% | [5] 3.55% | [6] -10.2%

OCc1ccc(-c2ccccc2)cc1
inactive: [1] 4.4% | [2] -14.6% | [3] 4.6% | [4] 8% | [5] 3.7% | [6] 28.8%

O=C(O)COc1ccccc1-c1ccccc1
inactive: [1] -34.4% | [2] -13.7% | [3] -10.6% | [4] -48.5% | [5] 1.55% | [6] -8.6%

OCC(O)C(OC1OC(CO)C(O)C(O)C1O)C(O)c1cnn(-c2ccccc2)n1 (stereo not drawn)
inactive: [1] -0.05% | [2] 8.6% | [3] -24.3% | [4] -14.7% | [5] -1.5% | [6] 15.2%

CS/C(c1ccccc1)=[N+](/C)[O-]
inactive: [1] 42.6% | [2] 16.5% | [3] 17.3% | [4] -1% | [5] 24.6% | [6] 25.6%

C=CCNC(=S)Nc1cccc(OC(=O)Nc2ccc(Cl)c(Cl)c2)c1
inactive: [1] -16.4% | [2] -11.2% | [3] -18.4% | [4] -23.1% | [5] 1% | [6] -12.4%

CCCCCn1c(=O)c2cc3c(=O)n(CCCCC)c(=O)c3cc2c1=O
inactive: [1] 14.2% | [2] 7.3% | [3] 16.2% | [4] -52.6% | [5] 10% | [6] -5.6%

COC(=O)C(C(=O)C(N)=O)c1csc(-n2nc(-c3ccccc3)cc2-c2ccccc2)n1 (stereo not drawn)
inactive: [1] -1.5% | [2] -13.4% | [3] -13.8% | [4] 10.2% | [5] 30.2% | [6] -7.2%

COc1cc2c(cc1OC)-c1ccc3cc4c(cc3c1N(C)C2)OCO4
inactive: [1] -3.8% | [2] -36.6% | [3] 9.8% | [4] -4.65% | [5] -12.7% | [6] -2.65%

O=C(O)/C=C\C(=O)Nc1ccc(N=Nc2ccccc2)cc1
inactive: [1] -34.6% | [2] -39.9% | [3] -7.95% | [4] -3.65% | [5] -18.8% | [6] -2.9%

Cc1c(Cl)c(=O)oc2cc(OCC(O)COC(C)C)ccc12 (stereo not drawn)
inactive: [1] -23.7% | [2] -30.9% | [3] -36.3% | [4] -23.2% | [5] -13.3% | [6] -25.4%

CC(=O)OCCOc1ccccc1Cl
inactive: [1] 2.75% | [2] -5.8% | [3] 3.25% | [4] -16.9% | [5] -23.1% | [6] -13.1%

CCCC(C(C)=O)C(C)=O
inactive: [1] -7.8% | [2] -0.65% | [3] -4.85% | [4] 0.3% | [5] 6% | [6] -4.25%

C/C(CCn1[nH]c(=O)ccc1=O)=N\NC(=O)C(=O)NN
inactive: [1] -4.75% | [2] -18.4% | [3] -6.55% | [4] 2.55% | [5] 1.55% | [6] -8.2%

CCC(C)C(NS(=O)(=O)Cc1ccccc1)C(=O)O (stereo not drawn)
inactive: [1] -3.85% | [2] 16.4% | [3] 3.05% | [4] 10.9% | [5] -10.3% | [6] 6.8%

CC(=O)Nc1cc2cc(Br)ccc2oc1=O
inactive: [1] 28.9% | [2] 33.4% | [3] 18.9% | [4] 40% | [5] 50.1% | [6] 36.3%

OCCSC(SCCO)=C(SCCO)SCCO
inactive: [1] 9.85% | [2] -15.7% | [3] -1.55% | [4] -13.2% | [5] 1.35% | [6] 2.75%

CC(=O)Oc1ccccc1[C@H]1CC(=O)C[C@H](c2ccccc2OC(C)=O)C12C(=O)c1ccccc1C2=O
inactive: [1] -12.8% | [2] -18.4% | [3] -7.55% | [4] 30.1% | [5] -17.4% | [6] 9.3%

CCOC(=O)C(=CNc1ccc(S(N)(=O)=O)cc1)C(=O)OCC
inactive: [1] 13.7% | [2] 7.95% | [3] -31.1% | [4] 5.6% | [5] -14% | [6] -26.2%

CN(C)CCCN1CC2C3CCCCC3=C3CCCCC3C2C1 (stereo not drawn)
inactive: [1] -15.4% | [2] 0.6% | [3] -24.1% | [4] -16.9% | [5] 1.85% | [6] -16.9%

Cc1nc2ccc(Cl)cc2c(-n2ccnc2)c1CCn1ccnc1
inactive: [1] -11.6% | [2] -4.6% | [3] -3.55% | [4] -0.5% | [5] 9.25% | [6] -3.7%

Cc1ccc(S(=O)(=O)Oc2ccc(N(CC(=O)O)S(=O)(=O)c3ccc(C)cc3)cc2)cc1
inactive: [1] 45.3% | [2] 9.8% | [3] 29.4% | [4] 11.8% | [5] -1.35% | [6] 17.5%

CC(=O)CC(=O)Nc1cccc(C)c1
inactive: [1] -13.9% | [2] -15.7% | [3] 2.8% | [4] 5.3% | [5] 16.2% | [6] -5.65%
